According to PubChem BioAssay (Tox21):
Results filed as inconclusive are left out. Unmarked numbers belong to inactive results. The call rests on the fitted dose curve; in most records, active means well fitted cell-killing curve with a large enough effect in the repeat runs; inconclusive means weak or mixed curves; inactive means flat fitted curve, though single readings scatter.

assay: qHTS RealTime-Glo MT Cell Viability Assay in HepG2 cells - 16 hour (AID 1224885); details: RealTime-Glo luminescence; series mostly up to 76.8 µM; activity change, negative = cytotoxic: at the top concentration; further: nearly all actives have a fitted effect of over 50% in size
Source text: U.S. Tox21 Program National Center for Advancing Translational Sciences [NCATS] NIH Chemical Genomics Center [NCGC] U.S. Environmental Protection Agency [EPA] National Institutes of Environmental Health Sciences [NIEHS] National Toxicology Program [NTP] U.S. Food and Drug Administration [FDA] Tox21 Assay Overview: Measure of cell viability is critical in the cell-base assay. Analysis of cell viability is necessary for the characterization of cell responses to cytotoxic drugs and environmental stress. A RealTime-Glo MT Cell Viability Assay to monitor cell viability in real time of continues cell culture during 40 hours of compound treatment was used to screen Tox21 10K library compounds in HepG2 cells. The RealTime-Glo MT Cell Viability Assay is a nonlytic, homogeneous, bioluminescent method to measure cell viability in real time using a simple, plate-based method. The assay involves adding NanoLuc luciferase and a cell-permeant prosubstrate to cells in culture. Viable cells reduce the proprietary prosubstrate to generate a substrate for NanoLuc luciferase. This substrate diffuses from cells into the surrounding culture medium, where it is rapidly used by the NanoLuc Enzyme to produce a luminescent signal. The signal correlates with the number of viable cells, making the assay well suited for cytotoxicity studies.
Tox21 Assay Protocol Summary: The mixture of HepG2 cell suspension and reagents were dispensed at 600cells/6 ul/well in 1536-well tissue culture treated black solid bottom plates using a Multidrop dispenser. After the assay plates were incubated at a 37 C/5% CO2 incubator for 5 hours, 23 nL of compounds dissolved in DMSO, positive and negative controls was transferred to the assay plate by a pintool work station. The plates were incubated at 37 C for 40 hours. The luminescence intensity were measured at 0h, 8h, 16h, 24h, 32h and 40h time points using ViewLux plate reader during compound treatment.
On the % scale 0 is the no-effect control and ±100 the full control effect.

First: Cc1c(N)cccc1N
Second: Cc1ccc(C(C)C)cc1O
The “activity change, negative = cytotoxic” value of the first is higher: 1.93% for the first, -9.14% for the second.

First: CCOC(=O)COc1ccc2c(c1)CC(NCC(O)c1cccc(Cl)c1)CC2 (stereo not given)
Second: CCOc1ccc(NC(N)=O)cc1
The “activity change, negative = cytotoxic” value of the first is lower: -23.3% for the first, 1.92% for the second.

First: CC(C)C1=CC2=CC[C@@H]3[C@](C)(CCC[C@@]3(C)C(=O)O)[C@H]2CC1
Second: CC(C)=CCC[C@](C)(O)[C@@H]1CC=C(C)CC1
The “activity change, negative = cytotoxic” value of the first is higher: 2.13% for the first, -13.1% for the second.

First: CCOC(=O)C1CC(=O)C(=C(O)C2CC2)C(=O)C1 (stereo not given)
Second: CCCC1CCC(=O)O1 (stereo not given)
The “activity change, negative = cytotoxic” value of the first is higher: 0.07% for the first, -1.93% for the second.

Compared with `O=S(=O)(O)C(F)(F)F`, `O=C(CC(=O)C(F)(F)F)c1ccccc1` is higher in “activity change, negative = cytotoxic” value: -0.332% for the first, 1.03% for the second.

Going from `CCC/C=C/CO` to `C=CCCC=C`, the “activity change, negative = cytotoxic” value falls from 0.519% to -2.91%.

Going from `Cc1nc(-c2ccccn2)ncc1C(=O)Nn1cc(C)c2cc(F)ccc21` to `O=C(Cl)c1cccc([N+](=O)[O-])c1`, the “activity change, negative = cytotoxic” value rises from -21.2% to 0.672%.

Compared with `COC(C)CCO` (stereo not given), `CC(C)O` is lower in “activity change, negative = cytotoxic” value: 4.25% for the first, 0.579% for the second.

Going from `CC(C)CCCCCCc1ccc(OCCOCCO)cc1` to `CCCCCCCCCC#N`, the “activity change, negative = cytotoxic” value falls from 3.25% to -0.575%.

Compared with `CC(C)S`, `CCOC(=O)NCCC[Si](OCC)(OCC)OCC` is lower in “activity change, negative = cytotoxic” value: 0.924% for the first, 0.569% for the second.

Compared with `CCc1cc2cc(OC)c(OC)cc2c(Cc2ccccc2)n1`, `COc1ccc2nc(NC(=O)Nc3ccccc3)sc2c1` is higher in “activity change, negative = cytotoxic” value: -21.3% [at 35.3 µM] for the first, -8.42% [at 35.3 µM] for the second.

First: CCCS(=O)c1ccc2nc(NC(=O)OC)[nH]c2c1 (stereo not given)
Second: CCCNC(C)C(=O)Nc1c(C)csc1C(=O)OC (stereo not given)
The “activity change, negative = cytotoxic” value of the first is lower: -10.5% [at 35.3 µM] for the first, 3.04% [at 35.3 µM] for the second.

Going from `CC(=O)Oc1cc(C(C)C)c(OCCN(C)C)cc1C` to `CCOC(=O)c1ccccc1O`, the “activity change, negative = cytotoxic” value rises from -0.516% [at 35.3 µM] to 1.27% [at 35.3 µM].

Going from `CN1CCN(C2=Nc3ccccc3Oc3ccc(Cl)cc32)CC1` to `CN1CCN(C2=Nc3cc(F)ccc3Cc3ccccc32)CC1`, the “activity change, negative = cytotoxic” value rises from -10.4% [at 35.3 µM] to -7.13% [at 35.3 µM].

Compared with `Cc1onc(-c2ccccc2)c1C(=O)Cl`, `CN1C(=O)CC(c2ccccc2)C1=O` (stereo not given) is lower in “activity change, negative = cytotoxic” value: 2.12% [at 35.3 µM] for the first, -0.438% [at 35.3 µM] for the second.

Compared with `CN1CCN(c2c(F)cc3c(=O)c(C(=O)O)cn4c3c2SCC4)CC1`, `C[C@]12CCC(=O)C=C1CC[C@@H]1[C@@H]2CC[C@@]2(C)[C@H]1CC[C@]2(O)C(=O)CO` is lower in “activity change, negative = cytotoxic” value: 3.55% [at 35.3 µM] for the first, -2.71% [at 35.3 µM] for the second.

First: Oc1ccccc1C=NCc1ccccc1
Second: c1ccc(CN(CC2=NCCN2)c2ccccc2)cc1
The “activity change, negative = cytotoxic” value of the first is higher: 1.64% [at 35.3 µM] for the first, -3.69% [at 35.3 µM] for the second.

Going from `CN(CCCN1c2ccccc2CCc2ccccc21)CC(=O)c1ccc(Cl)cc1` to `CCCNC(C)(C)COC(=O)c1ccccc1`, the “activity change, negative = cytotoxic” value rises from -16.3% [at 35.3 µM] to -0.0074% [at 35.3 µM].

Going from `CCOc1ccc(NS(=O)(=O)c2ccc(N)cc2)nn1` to `CS(=O)(=O)c1ccc([C@@H](O)[C@@H](CF)NC(=O)C(Cl)Cl)cc1`, the “activity change, negative = cytotoxic” value rises from -1.17% [at 35.3 µM] to 0.216% [at 35.3 µM].

Compared with `CC(=O)N(CC(O)CN(C(C)=O)c1c(I)c(C(=O)NCC(O)CO)c(I)c(C(=O)NCC(O)CO)c1I)c1c(I)c(C(=O)NCC(O)CO)c(I)c(C(=O)NCC(O)CO)c1I` (stereo not given), `N#Cc1ccc(C(c2ccc(C#N)cc2)n2cncn2)cc1` is lower in “activity change, negative = cytotoxic” value: 1.85% [at 35.3 µM] for the first, -0.897% [at 35.3 µM] for the second.
